Our source for the outcome and AC50 values is PubChem BioAssay (EPA / NIEHS).

The target of assay [1] is human RAR-related Orphan Receptor beta (RORb), RORB (gene 6096) (UniProt Q92753). Put plainly: ATG_RORb_TRANS: Attagene TRANS-FACTORIAL HepG2 Assay for human RAR-related Orphan Receptor beta (RORb) (AID 2283010; active = hit-call score of the fitted dose curve at least 0.9, where 1 is the maximum). An outline of the steps: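 In this TRANS-format test, human HepG2 cells express chimeric NR-Gal4 fusion proteins driving GAL4-UAS reporters. After 24 h dosing, reporter transcripts are measured by fluorescent RT-PCR/capillary electrophoresis, with DMSO as negative control.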
Chain of human RAR-related Orphan Receptor beta (RORb), RORB (gene 6096) (Q92753 whole entry, looked up, the tested form may be a part): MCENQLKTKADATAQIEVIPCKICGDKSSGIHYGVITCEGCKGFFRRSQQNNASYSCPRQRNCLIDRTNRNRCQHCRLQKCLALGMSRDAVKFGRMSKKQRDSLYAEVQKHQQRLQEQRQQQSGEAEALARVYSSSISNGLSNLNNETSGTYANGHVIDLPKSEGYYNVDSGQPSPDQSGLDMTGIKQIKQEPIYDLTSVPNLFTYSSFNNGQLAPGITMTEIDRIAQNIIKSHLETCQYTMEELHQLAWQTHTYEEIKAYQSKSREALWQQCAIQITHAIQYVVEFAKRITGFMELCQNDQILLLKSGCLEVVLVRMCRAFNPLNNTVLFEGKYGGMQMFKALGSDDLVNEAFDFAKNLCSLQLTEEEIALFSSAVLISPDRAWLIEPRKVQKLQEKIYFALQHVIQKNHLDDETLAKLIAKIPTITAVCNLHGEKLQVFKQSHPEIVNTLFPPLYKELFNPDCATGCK

Assay [2] deals with human Retinoid X Receptor beta (RXRb), RXRB (gene 6257) (UniProt P28702). As to the kind of experiment: ATG_RXRb_TRANS: Attagene TRANS-FACTORIAL HepG2 Assay for human Retinoid X Receptor beta (RXRb) (AID 2283013; active = hit-call score of the fitted dose curve at least 0.9, where 1 is the maximum). The gist of the method:
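Multiplexed TRANS reporter assay in HepG2; 24 h dosing; reporter mRNA by RT-PCR/CE fluorescence; gain-of-signal relative to DMSO.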

Assay [3] has as its target human Thyroid Receptor alpha (THRa1), THRA (gene 7067) (UniProt P10827). As to the kind of experiment: ATG_THRa1_TRANS: Attagene TRANS-FACTORIAL HepG2 Assay for human Thyroid Receptor alpha (THRa1) (AID 2283014; active = hit-call score of the fitted dose curve at least 0.9, where 1 is the maximum). The gist of the method: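 HepG2 cells transiently transfected with chimeric NR-Gal4 and GAL4-UAS reporter units, dosed 24 h. Reporter mRNA quantified by RT-PCR, fluorescent labeling, HpaI digestion and capillary electrophoresis; gain-of-signal fit versus DMSO.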

Assay [4] deals with human Vitamin D Receptor (VDR), VDR (gene 7421) (UniProt P11473). As to the kind of experiment: ATG_VDR_TRANS: Attagene TRANS-FACTORIAL HepG2 Assay for human Vitamin D Receptor (VDR) (AID 2283022; active = hit-call score of the fitted dose curve at least 0.9, where 1 is the maximum). An outline of the steps: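 HepG2 cells were transiently transfected with GAL4-UAS reporter units and a chimeric VDR-Gal4 construct, then dosed for 24 hours. Reporter mRNA was quantified by RT-PCR, fluorescent labeling, HpaI digestion and capillary electrophoresis; gain of signal analysed vs DMSO.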
Chain of human Vitamin D Receptor (VDR), VDR (gene 7421) (P11473 whole entry, looked up, the tested form may be a part): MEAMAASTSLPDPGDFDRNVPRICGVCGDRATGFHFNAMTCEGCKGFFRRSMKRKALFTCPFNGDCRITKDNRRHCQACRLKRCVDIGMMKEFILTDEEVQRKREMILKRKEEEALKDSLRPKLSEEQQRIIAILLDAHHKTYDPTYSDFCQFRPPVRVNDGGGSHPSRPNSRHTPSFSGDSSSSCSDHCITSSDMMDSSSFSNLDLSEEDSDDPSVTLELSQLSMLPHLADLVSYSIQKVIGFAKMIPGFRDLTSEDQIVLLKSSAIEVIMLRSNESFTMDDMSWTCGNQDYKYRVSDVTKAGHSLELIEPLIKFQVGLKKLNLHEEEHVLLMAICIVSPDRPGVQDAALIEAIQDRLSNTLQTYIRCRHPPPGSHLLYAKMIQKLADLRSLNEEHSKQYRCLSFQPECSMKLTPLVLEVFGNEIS

Read-out in assay [5]: E-selectin (Homo sapiens) (UniProt P16581)
As to the kind of experiment: BSK_3C_Eselectin: BioMAP Diversity Plus: 3C Assay for Eselectin Biomarker Activity (AID 2283015).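 For outcome: cell surface E-selectin protein quantified by ELISA 24 h after dosing.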 The settings on record: primary human endothelial cells (HUVEC); actives raise or lower the signal. The gist of the method: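 Primary human umbilical vein endothelial cells (3C system), read 24 h after compound addition; E-selectin measured by ELISA. Bidirectional curve fitting against DMSO baseline; cytotoxicity by parallel SRB total-protein staining.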

Read-out in assay [6]: Interleukin-1 alpha (IL1a), IL1A (gene 3552)
As to the kind of experiment: BSK_BE3C_IL1a: BioMAP Diversity Plus: BE3C Assay for Interleukin-1 alpha (IL1a) Biomarker Activity (AID 2283016). The settings on record: primary human bronchial epithelial cells; actives raise or lower the signal. The gist of the method: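 Cultures of primary human bronchial epithelial cells receive test chemical. After 24 h, IL-1a is quantified by ELISA, while parallel wells are fixed in TCA and SRB-stained for total protein. Changes in either direction are fitted relative to DMSO.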

Read-out in assay [7]: Monocyte Chemoattractant Protein-1 (MCP1), CCL2 (gene 6347)
Put plainly: BSK_3C_MCP1: BioMAP Diversity Plus: 3C Assay for Monocyte Chemoattractant Protein-1 (MCP1) Biomarker Activity (AID 2283017). The settings on record: primary human endothelial cells (HUVEC); actives raise or lower the signal. An outline of the steps: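 Human umbilical vein endothelial cells (3C system) exposed to chemicals for 24 h; MCP-1 quantified by ELISA against the DMSO baseline with bidirectional fitting, and parallel SRB staining used to assess cytotoxicity.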

Read-out in assay [8]: Human Leukocyte Antigen - DR isotype (HLADR), HLA-DRA (gene 3122)
Put plainly: BSK_3C_HLADR: BioMAP Diversity Plus: 3C Assay for Human Leukocyte Antigen - DR isotype (HLADR) Biomarker Activity (AID 2283019).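 For outcome: ELISA of cell-surface HLA-DR on HUVEC 24 h after dosing.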 The settings on record: primary human endothelial cells (HUVEC); actives raise or lower the signal. An outline of the steps:
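HUVEC monoculture, HLA-DR measured by ELISA 24 h after chemical dosing. Fitted bidirectionally against DMSO baseline; parallel SRB staining assessed cytotoxicity, with 3C proliferation read by SRB at 48 h.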

Read-out in assay [9]: Monokine induced gamma interferon (MIG), CXCL9 (gene 4283)
Put plainly: BSK_3C_MIG: BioMAP Diversity Plus: 3C Assay for Monokine induced gamma interferon (MIG) Biomarker Activity (AID 2283021).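 For AC50: MIG protein level measured by immunoassay in the treated endothelial cultures.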 The settings on record: primary human endothelial cells (HUVEC); actives raise or lower the signal. The gist of the method:
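After 24 h of treatment, human umbilical vein endothelial cultures (3C system) had their MIG biomarker level determined by ELISA, with DMSO serving as negative control.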

Assay [10] is described as follows: BSK_3C_SRB: Viability Assessment in the BioMAP Diversity Plus: 3C Assay (AID 2283023).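 Note: fitted both ways against DMSO so a hit may be signal rise or drop.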 The settings on record: primary human endothelial cells (HUVEC). The gist of the method:
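Human umbilical vein endothelial cells in the 3C system, treated 24 h. Total protein measured by 0.1% sulforhodamine B staining after 10% TCA fixation, read at 560 nm; bidirectional fit versus DMSO.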

Read-out in assay [11]: Matrix Metallopeptidase 1 (MMP1), MMP1 (gene 4312)
Put plainly: BSK_BE3C_MMP1: BioMAP Diversity Plus: BE3C Assay for Matrix Metallopeptidase 1 (MMP1) Biomarker Activity (AID 2283024). The settings on record: primary human bronchial epithelial cells; actives raise or lower the signal. An outline of the steps: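 Dose cells, wait 24 h, run MMP1 ELISA; cells are human bronchial epithelial primaries. Both increases and decreases relative to DMSO counted.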

Assay [12] is described as follows: BSK_3C_Vis: BioMAP Diversity Plus: 3C Assay for Morphology Visualization (AID 2283025).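 For AC50: light microscopy image of cell morphology used as background control.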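 Note: fitted both ways so gain or loss versus DMSO counts.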 The settings on record: primary human endothelial cells (HUVEC). An outline of the steps:
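Endothelial cells from human umbilical vein were treated with test chemicals for 24 h and inspected by light microscopy for changes in cell conformation.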

Read-out in assay [13]: Pselectin, SELP (gene 6403)
Put plainly: BSK_4H_Pselectin: BioMAP Diversity Plus: 4H Assay for Pselectin Biomarker Activity (AID 2283026). The settings on record: primary human endothelial cells (HUVEC); actives raise or lower the signal. The gist of the method:
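Human vascular endothelium from umbilical vein; P-selectin measured by ELISA at 24 h post-dose, with cytotoxicity checked by sulforhodamine B total-protein staining in parallel cultures (0.1% SRB after 10% TCA fixation, read at 560 nm).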

The nature of assay [14]: BSK_4H_SRB: Viability Assessment in the BioMAP Diversity Plus: 4H Assay (AID 2283027).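 For AC50: curves fitted both ways versus DMSO so AC50 may be loss or gain.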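 Note: cells exposed to compound for 24 h before staining.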 The settings on record: primary human endothelial cells (HUVEC). The gist of the method: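 Absorbance at 560 nm of SRB-stained total protein served as the viability read-out in confluent primary human umbilical vein endothelium 24 h after chemical treatment. Curves were fitted bidirectionally against DMSO as negative control.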

A short description of assay [15]: BSK_BE3C_SRB: Viability Assessment in the BioMAP Diversity Plus: BE3C Assay (AID 2283028). The settings on record: primary human bronchial epithelial cells. An outline of the steps:
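Human bronchial epithelial primary cells in confluent culture, 24 h after chemical dosing; total protein by 0.1% SRB staining after 10% TCA fixation, read at 560 nm. Bidirectional fitting versus DMSO baseline.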

Read-out in assay [16]: Thrombomodulin, THBD (gene 7056)
As to the kind of experiment: BSK_3C_Thrombomodulin: BioMAP Diversity Plus: 3C Assay for Thrombomodulin Biomarker Activity (AID 2283029). The settings on record: primary human endothelial cells (HUVEC); actives raise or lower the signal. An outline of the steps: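 Thrombomodulin ELISA, human primary HUVEC, 24 h post-dose; data fitted in both directions relative to DMSO.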

Assay [17] concerns the target Retinoic acid receptor RXR-alpha (Homo sapiens) (UniProt P19793). Put plainly: ATG_RXRa_TRANS: Attagene TRANS-FACTORIAL HepG2 Assay for human Retinoid X Receptor alpha (RXRa) (AID 2283012; active = hit-call score of the fitted dose curve at least 0.9, where 1 is the maximum). The gist of the method: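 Cells (HepG2) carried transiently transfected GAL4-responsive reporter units. Following a 24 h chemical incubation, reporter mRNA induction was read via RT-PCR fragment analysis; DMSO served as negative control and baseline.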

Read-out in assay [18]: Interleukin-8 (IL8), CXCL8 (gene 3576)
As to the kind of experiment: BSK_3C_IL8: BioMAP Diversity Plus: 3C Assay for Interleukin-8 (IL8) Biomarker Activity (AID 2283020). The settings on record: primary human endothelial cells (HUVEC); actives raise or lower the signal. An outline of the steps:
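Human vascular endothelial cells (umbilical vein) in the 3C system; IL-8 level detected by ELISA at 24 h post-dose, with DMSO as baseline.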

The structures appear in SMILES notation. Inconclusive results are not listed. Calls of active or inactive are those of the source. Rule for the calls, unless noted: active = hit-call score of the fitted dose curve at least 0.9, where 1 is the maximum; inactive = score below 0.9.

Chain of Retinoic acid receptor RXR-alpha (Homo sapiens) (P19793 whole entry, looked up, the tested form may be a part): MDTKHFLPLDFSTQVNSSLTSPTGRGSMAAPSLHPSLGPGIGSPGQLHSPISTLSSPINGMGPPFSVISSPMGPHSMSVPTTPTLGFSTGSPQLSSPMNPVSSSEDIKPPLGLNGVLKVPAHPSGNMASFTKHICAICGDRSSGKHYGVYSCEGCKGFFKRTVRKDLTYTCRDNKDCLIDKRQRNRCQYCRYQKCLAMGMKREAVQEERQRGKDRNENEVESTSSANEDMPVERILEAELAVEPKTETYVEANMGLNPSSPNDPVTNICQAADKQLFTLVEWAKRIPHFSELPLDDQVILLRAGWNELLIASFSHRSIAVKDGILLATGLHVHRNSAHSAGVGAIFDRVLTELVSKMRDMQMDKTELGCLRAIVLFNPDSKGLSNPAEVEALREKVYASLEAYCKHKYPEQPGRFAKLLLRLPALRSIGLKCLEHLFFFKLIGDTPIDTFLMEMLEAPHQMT
Chain of human Thyroid Receptor alpha (THRa1), THRA (gene 7067) (P10827 whole entry, looked up, the tested form may be a part): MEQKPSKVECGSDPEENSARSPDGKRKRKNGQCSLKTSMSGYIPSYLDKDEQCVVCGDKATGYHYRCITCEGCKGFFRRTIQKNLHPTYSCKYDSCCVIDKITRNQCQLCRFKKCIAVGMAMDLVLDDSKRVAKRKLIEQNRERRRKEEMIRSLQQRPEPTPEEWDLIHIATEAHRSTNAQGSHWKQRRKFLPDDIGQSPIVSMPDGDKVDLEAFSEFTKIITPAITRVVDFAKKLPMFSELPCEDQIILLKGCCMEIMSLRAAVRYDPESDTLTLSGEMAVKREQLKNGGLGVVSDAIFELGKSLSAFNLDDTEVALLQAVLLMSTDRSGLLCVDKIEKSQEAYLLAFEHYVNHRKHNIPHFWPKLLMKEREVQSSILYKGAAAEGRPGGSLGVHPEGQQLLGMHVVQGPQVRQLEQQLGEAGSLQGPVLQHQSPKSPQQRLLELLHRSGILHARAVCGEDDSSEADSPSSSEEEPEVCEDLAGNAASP
Chain of human Retinoid X Receptor beta (RXRb), RXRB (gene 6257) (P28702 whole entry, looked up): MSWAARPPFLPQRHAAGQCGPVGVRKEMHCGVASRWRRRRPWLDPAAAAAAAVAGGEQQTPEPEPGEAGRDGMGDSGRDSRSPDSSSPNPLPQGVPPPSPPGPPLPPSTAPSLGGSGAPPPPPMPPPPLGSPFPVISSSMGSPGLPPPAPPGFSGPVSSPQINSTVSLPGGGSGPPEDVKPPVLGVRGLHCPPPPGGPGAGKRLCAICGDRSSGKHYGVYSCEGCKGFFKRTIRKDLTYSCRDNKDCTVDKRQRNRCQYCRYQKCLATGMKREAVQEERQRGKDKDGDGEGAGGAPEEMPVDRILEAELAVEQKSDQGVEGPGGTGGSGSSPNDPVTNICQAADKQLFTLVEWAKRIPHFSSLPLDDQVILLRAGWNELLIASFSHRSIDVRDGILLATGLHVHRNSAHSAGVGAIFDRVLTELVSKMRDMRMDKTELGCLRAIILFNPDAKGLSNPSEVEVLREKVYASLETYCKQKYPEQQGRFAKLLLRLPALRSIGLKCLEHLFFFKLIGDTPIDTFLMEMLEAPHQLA
Chain of E-selectin (Homo sapiens) (P16581 whole entry, looked up): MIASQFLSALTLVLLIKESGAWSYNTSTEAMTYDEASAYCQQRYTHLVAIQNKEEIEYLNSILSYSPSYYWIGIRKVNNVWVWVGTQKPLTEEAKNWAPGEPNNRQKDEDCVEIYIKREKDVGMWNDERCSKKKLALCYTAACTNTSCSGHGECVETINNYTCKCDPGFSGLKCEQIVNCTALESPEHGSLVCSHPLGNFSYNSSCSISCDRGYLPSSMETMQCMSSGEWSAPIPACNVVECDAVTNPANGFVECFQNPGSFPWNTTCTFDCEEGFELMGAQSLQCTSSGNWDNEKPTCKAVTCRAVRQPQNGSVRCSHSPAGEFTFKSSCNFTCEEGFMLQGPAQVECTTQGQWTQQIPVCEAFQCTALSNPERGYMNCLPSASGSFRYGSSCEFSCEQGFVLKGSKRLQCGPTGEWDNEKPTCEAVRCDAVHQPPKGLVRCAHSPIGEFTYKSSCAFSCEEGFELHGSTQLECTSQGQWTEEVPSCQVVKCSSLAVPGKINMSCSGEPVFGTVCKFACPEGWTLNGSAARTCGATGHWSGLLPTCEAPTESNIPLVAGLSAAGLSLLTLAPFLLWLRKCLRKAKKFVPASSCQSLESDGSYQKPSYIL

Turning to `CCC(C)c1ccccc1` (centres undefined), the result in assay [1], in [2], in assay [3] and in assay [4] was inactive.

Take `CCC1(C)C(=O)N(Cl)C(=O)N1Cl` (centres undefined): the compound was classed as inactive in assay [1], in [2], in assay [5], in assay [6], in assay [7] and in assay [8]. In addition, the outcome in assay [9], in assay [10], in assay [11], in [12], in [13] and in assay [14] was inactive. Besides, the outcome in assay [15] and in [16] was inactive.

For `CC(C)(CO)COC(=O)C(C)(C)CO`, the compound was called inactive in [1], in assay [3] and in assay [4].

`CCOc1ccc(NC(N)=O)cc1`: the outcome in assay [1], in [2] and in [3] was inactive.

In the case of `COC(Cc1ccccc1)OC`, the outcome in [1], in assay [3] and in assay [4] was inactive.

For `Nc1ccnc(=O)[nH]1`, the compound was classed as inactive in assay [1], in assay [2] and in assay [4].

`CCCCNC(=S)NCCCC`: the compound was called inactive in assay [1], in assay [2] and in [3].

Regarding `CCCCCCC=O`, the outcome in assay [1], in [17], in assay [3], in [6], in [7] and in assay [8] was inactive. The outcome in [18], in assay [9], in assay [10], in assay [11], in assay [12] and in [13] was inactive. Besides, the outcome in [14], in [15] and in assay [16] was inactive.

`CC(=O)C(C)C`: the call in assay [1], in [17] and in [4] was inactive.

For `C=CC(=O)OCC(C)OCC(C)OCC(C)OC(=O)C=C` (centres undefined), the compound was called inactive in assay [1], in [17], in assay [3], in assay [4], in assay [11] and in assay [15]. In assay [16], the outcome was inactive. For the same compound, the AC50 is 11 µM (active) in assay [5]; 21.5 µM (active) in assay [6]; 28.9 µM (active) in [7]; 8.55 µM (active) in [8]; 35.5 µM (active) in [9]; 20 µM (active) in [10]. Further, the AC50 in assay [12] was 16 µM (active); in [13], 13.2 µM (active); in [14], 12.1 µM (active).

With `CCCC(C)C(=O)OCC` (centres undefined), the compound was called inactive in assay [1], in assay [17], in [6], in assay [7], in assay [8] and in [9]. Further, the outcome in assay [10], in assay [11], in assay [13], in assay [14], in assay [15] and in assay [16] was inactive.

For `CC(C)(c1ccccc1)c1ccc(Nc2ccc(C(C)(C)c3ccccc3)cc2)cc1`, the compound was called inactive in [1] and in assay [2].

Take `C=CCNCC=C`: the compound was classed as inactive in [1], in [17] and in [3].

As a reminder, the AC50 is the concentration giving half of the maximal activity seen.
